IL1B secr inh = inhibitors of inflammasome signaling (IL-1 beta secretion); activity change, % at 57.5 µM; hit rate 4.7% among 360,000; THP-1 LPS/ATP IL-1B secretion, AlphaLISA, 16 h; active compounds read low; AID 743279; in the data active = activity change below about -50%; inconclusive = mostly about -30% to -49%
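THP-1 cells pretreated 1 hr with compounds (up to 57.5 uM final), then stimulated with LPS (250 ng/mL final) plus ATP (1.25 mM final); secreted IL-1B measured by AlphaLISA after 16 hr, decreased signal indicating inhibition.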
HT1080-NT tox = kills 2HG-producing HT-1080-NT fibrosarcoma cells; HT-1080-NT fibrosarcoma viability, CellTiter-Glo ATP luminescence, 48 h; Potency, µM (highest dose often 46.1 µM), usual class: cytotoxic; hit rate 1.6% among 360,000;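 note: NT is the 2HG producing partner of a matched IDH1 knockdown line; nearly all actives have a fitted effect of over 55% in size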
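Read-out is CellTiter-Glo luminescence after 10 minutes at room temperature, following 48 hours' compound treatment of HT-1080-NT cells (750 cells/well, RPMI, 5% FBS, 37 degrees C).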
ELG1 DNA repair = blocks ELG1-dependent DNA repair in HEK293T cells; Potency, µM (top dose mostly 46.1 µM), hits mostly inhibitors; hit rate 2.3% among 330,000; AID 504467; HEK293T ELG1-luciferase reporter, luminescence, 16 h; DNA damage induced by 5-fluorouridine; note: nearly all actives have a fitted effect of over 55% in size
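5-Fluorouridine DNA damage + compound/DMSO, 2,000 cells/well, 16 h, 37 °C/5% CO2. ONE-Glo, 30 min RT, luminescence. Readout = decrease in reporter signal.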
DT40 TDP1 CPT = DT40-hTDP1 cell growth loss with CPT; chicken DT40 Tdp1-/-;hTDP1 cells + 20 nM CPT, ATP luminescence, 48 h; Potency, µM (doses to about 46.2 µM), most hits filed as inhibitors; AID 686979; hit rate 12% among 420,000; note: nearly all actives have a fitted effect of over 55% in size
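Cell growth measured by CellTiter-Glo luminescence after a minimum 48 h, 37 C compound exposure with 20 nM CPT in Tdp1-knockout DT40 cells stably expressing hTDP1, seeded 400/well; qHTS titration format.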
HT1080 IDH1KD tx = kills HT-1080 cells with IDH1 knockdown. AID 686971. hit rate 2% among 360,000. HT-1080 IDH1 knockdown viability, ATP luminescence, 48 h. Potency, µM (highest dose often 46.1 µM), usual class: cytotoxic
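In this qHTS, HT-1080 cells depleted of IDH1 are exposed for 48 h at 37 °C to compound titrations. Toxicity is scored from CellTiter-Glo luminescence, with DMSO as full viability and medium alone as none.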
DT40 TDP1 no CPT = qHTS for Inhibitors of human tyrosyl-DNA phosphodiesterase 1 (TDP1): qHTS in cells in absence of CPT. Potency, µM (doses to about 46.2 µM), usual class: inhibitors. DT40 Tdp1-/- hTDP1 cells, no CPT, ATP luminescence, 48 h. hit rate 15% among 420,000; note: nearly all actives have a fitted effect of over 55% in size
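Luminescent ATP content (CellTiter-Glo) served as the growth readout. Knockout chicken DT40 cells expressing human TDP1 were exposed to compounds without camptothecin for a minimum 48 hr at 37 °C.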
Large screens that a line does not name were inactive. The list is not random: actives were taken first. Their share in the collection is about 19%. Unless noted, calls come from the whole dose curve; as a rule, active = well fitted curve in the direction sought with a large enough effect; inconclusive = small, poorly fitted or top-dose-only effect, or another doubt; inactive = no such curve, though single readings can be large; an effect the other way counts as inactive or inconclusive.

CCOc1ccccc1NC(=O)CN(c1ccc(C)cc1)S(=O)(=O)c1c(C)n[nH]c1C	IL1B secr inh -95.2, HT1080-NT tox inconclusive, DT40 TDP1 CPT inconclusive, HT1080 IDH1KD tx inconclusive, DT40 TDP1 no CPT inconclusive
CCc1ccc(C(=O)Cn2ncc(Cl)c(Cl)c2=O)cc1	IL1B secr inh -116, HT1080-NT tox 15µM, DT40 TDP1 CPT 3.7µM, HT1080 IDH1KD tx inconclusive, DT40 TDP1 no CPT 2.9µM
Cc1ccc(Cn2c(Sc3ncccn3)nc3c2c(=O)[nH]c(=O)n3C)cc1	HT1080-NT tox inconclusive, ELG1 DNA repair inconclusive, DT40 TDP1 CPT inconclusive, DT40 TDP1 no CPT 16.4µM
COc1ccc(-c2nc(NCCCN(C)C)c3ccccc3n2)cc1	IL1B secr inh inconclusive, DT40 TDP1 no CPT inconclusive
Cn1ncc2c(NCc3cccc(Cl)c3)ncnc21	DT40 TDP1 CPT 14.6µM, DT40 TDP1 no CPT inconclusive (no result: IL1B secr inh, HT1080-NT tox, ELG1 DNA repair, HT1080 IDH1KD tx)
CC1=CN2C(=N)/C(=C/c3ccco3)C(=O)N=C2S1	ELG1 DNA repair inconclusive
COC(=O)[C@@]12C[C@@H](CC(=O)NCc3cccc4ccccc34)C(=O)N(Cc3ccccc3)C1=CCC(C)(C)C2	IL1B secr inh -61, HT1080-NT tox inconclusive, DT40 TDP1 CPT inconclusive, HT1080 IDH1KD tx inconclusive, DT40 TDP1 no CPT inconclusive (no result: ELG1 DNA repair)
Cc1ccc(C(=O)OCC(=O)N2C(C)CCCC2C)cc1S(=O)(=O)N1CCOCC1 (stereo unspecified)	ELG1 DNA repair inconclusive, DT40 TDP1 no CPT inconclusive
CCN(CC)C(=O)Cn1ccc(NC(C)=O)nc1=O	none
COc1ccc(Cc2c(C3CCCCC3)nc3c4ccccc4ccn23)c(C)c1	DT40 TDP1 CPT inconclusive, HT1080 IDH1KD tx inconclusive, DT40 TDP1 no CPT inconclusive (no result: ELG1 DNA repair)
C=C[C@](C)(O)CCC=C(C)C	none (no result: IL1B secr inh, HT1080-NT tox, ELG1 DNA repair, HT1080 IDH1KD tx)
CN(C)c1ccc(CNc2ncnc3sccc23)cc1	HT1080-NT tox inconclusive, DT40 TDP1 CPT 4.11µM, HT1080 IDH1KD tx inconclusive, DT40 TDP1 no CPT 2.06µM
CCC(Sc1nc2ccccc2c2nc(CCc3c(C)n[nH]c3C)nn12)C(=O)Nc1ccc(F)cc1 (stereo unspecified)	DT40 TDP1 CPT inconclusive (no result: IL1B secr inh, HT1080-NT tox, ELG1 DNA repair, HT1080 IDH1KD tx)
O=C1/C(=C/c2ccccn2)SC(=S)N1Cc1ccccc1	HT1080-NT tox inconclusive
COC(=O)C(NC(=O)CCc1c(C)nc2c(c(C)nn2-c2ccccc2)c1C)C(C)C (stereo unspecified)	DT40 TDP1 CPT 16.4µM, DT40 TDP1 no CPT 16.4µM
O=C(O)C1CCCCC1C(=O)NCc1ccc(Cl)c(Cl)c1 (stereo unspecified)	ELG1 DNA repair inconclusive, DT40 TDP1 CPT inconclusive, DT40 TDP1 no CPT inconclusive
CC1CCN(C(=S)NC(=O)c2ccc(C(C)(C)C)cc2)CC1	DT40 TDP1 CPT 23.1µM, DT40 TDP1 no CPT inconclusive
O=C(NCCc1cccnc1)c1cnn(-c2ncc3c(n2)-c2ccccc2CC3)c1C1CC1	DT40 TDP1 no CPT inconclusive (no result: IL1B secr inh, HT1080-NT tox, ELG1 DNA repair, HT1080 IDH1KD tx)
Cc1ccc(C(=O)Nc2nc(-c3ccccn3)cs2)cc1S(=O)(=O)N1CCOCC1	HT1080-NT tox 18µM, DT40 TDP1 CPT 1.3µM, HT1080 IDH1KD tx 4.6µM, DT40 TDP1 no CPT 0.73µM
Cc1nn(C(C)C(=O)N2CCCCC2)c(=O)c2c1sc1ccccc12 (stereo unspecified)	DT40 TDP1 CPT inconclusive, DT40 TDP1 no CPT 21µM
Cc1c(Cl)cccc1NC(=O)c1cc(-c2cccc(Cl)c2)on1	none (no result: IL1B secr inh, HT1080-NT tox, ELG1 DNA repair, HT1080 IDH1KD tx)
COc1ccc(C(C)(NC(C)=O)c2nc(/C=C/c3ccccc3)cs2)cc1 (stereo unspecified)	HT1080-NT tox inconclusive, DT40 TDP1 CPT inconclusive, DT40 TDP1 no CPT inconclusive (no result: ELG1 DNA repair)
CC(=O)Nc1ccc(C=NNc2nnc(NN=Cc3ccc(NC(C)=O)cc3)c3ccccc23)cc1	DT40 TDP1 CPT 2.91µM, DT40 TDP1 no CPT 4.11µM (no result: ELG1 DNA repair)
CCc1cn([C@H]2C[C@H](O)[C@@H](CO)O2)c(=O)[nH]c1=O	DT40 TDP1 CPT inconclusive, DT40 TDP1 no CPT inconclusive
CC(C)(C)Cc1c(-c2ccccc2)nc2ccc(Br)cn12	DT40 TDP1 CPT inconclusive, DT40 TDP1 no CPT 23.1µM (no result: ELG1 DNA repair)
CCCN=C1N/C(=C\c2ccco2)C(=O)N1c1ccccc1	DT40 TDP1 CPT inconclusive
Cc1ccc(-c2nnc(-c3cccc4ccccc34)o2)cc1	DT40 TDP1 CPT 16µM, DT40 TDP1 no CPT 21µM (no result: ELG1 DNA repair)
Cc1ccc(OCCNC(=O)Cc2ccc(F)cc2)cc1	none
